# Source: PubChem BioAssay
# ALDH1A1 inh = qHTS Assay for Inhibitors of Aldehyde Dehydrogenase 1 (ALDH1A1); Aldehyde dehydrogenase 1A1 (Homo sapiens), P00352; Purified ALDH1A1, NADH fluorescence, propionaldehyde substrate; Potency, µM (titrated, usually from 75.3 µM), inactives show at the highest dose activity, negative = inhibition, most hits filed as inhibitors; 7.3% of 220,000 active; AID 1030, 2008; active = well fitted inhibition curve with a large enough effect, not every such curve was filed as active; inconclusive = small, poorly fitted or top-dose-only effect, or another doubt; inactive = no such curve, though single readings can be large or run the other way;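 note: potency is the fitted concentration of half-maximal effect; plate controls were no enzyme wells and a reference inhibitor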
# IMPase Li inh = qHTS Assay for Identifying the Cell-Membrane Permeable IMPase Inhibitors: Potentiation with Lithium; Potency, µM (top dose mostly 59.4 µM), for the others: at the top dose activity, negative = IMPase inhibition, usual class: inhibitors; AID 1457, 2008; CHO-M1 cells, IP1 TR-FRET (IP-One), carbachol + lithium; 0.35% of 210,000 active;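 note: IP1 builds up when IMPase is blocked and the TR-FRET signal falls; potency is the fitted concentration of half-maximal effect; plate controls were basal vehicle for no effect and high inhibitor control for full effect; nearly all actives have a fitted effect of over 50% in size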
#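 Concentration–response in CHO-M1 cells, lithium-potentiated; 30 min at 37C. IP1 detected by competitive TR-FRET after 10 min lysis at RT. Hill-fitted AC50.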
# IMPase inh = qHTS Assay for Identifying the Cell-Membrane Permeable IMPase Inhibitors; Inositol monophosphatase 1 (Rattus norvegicus), P97697; CHO-M1 cells, IP1 accumulation, HTRF TR-FRET ratio; inhibition (IP1 accumulation), % at 46.1 µM; 120,000 tested, under 10 active; active = well fitted curve in the direction sought with a large enough effect in the signal ratio, not every such curve was filed as active; inconclusive = small, poorly fitted or top-dose-only effect, or a change in a side signal; inactive = no such curve, though single readings can be large or run the other way; the % refers to the signal ratio;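 note: cells stimulated with carbachol in lithium chloride buffer; plate controls were DMSO basal wells for no effect and reference inhibitor wells for full effect; higher means more IMPase inhibition seen as more IP1 and lower FRET ratio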
# Target sequence (P97697 whole entry, looked up): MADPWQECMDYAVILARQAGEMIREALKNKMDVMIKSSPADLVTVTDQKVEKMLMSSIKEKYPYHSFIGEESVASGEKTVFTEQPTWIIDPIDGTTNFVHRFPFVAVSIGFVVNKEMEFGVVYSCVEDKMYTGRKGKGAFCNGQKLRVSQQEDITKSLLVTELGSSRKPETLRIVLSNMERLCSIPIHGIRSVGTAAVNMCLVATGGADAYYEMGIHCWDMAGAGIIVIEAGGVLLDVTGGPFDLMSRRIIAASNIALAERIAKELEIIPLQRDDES
#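 Cellular IMPase inhibition is scored as a rise in cytosolic IP1, detected by competitive TR-FRET between d2-labelled IP1 and a europium anti-IP1 antibody. M1-expressing CHO cells were stimulated with carbachol for 30 min at 37C, with lithium (50 mM LiCl) present in the buffer.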
# HPGD inh = qHTS Assay for Inhibitors of HPGD (15-Hydroxyprostaglandin Dehydrogenase); 4.3% of 150,000 active; 15-hydroxyprostaglandin dehydrogenase [NAD(+)] (Homo sapiens), P15428; Potency, µM, without a hit: at the top dose activity change, negative = inhibition, hits mostly inhibitors; purified HPGD, NADH fluorescence kinetic, PGE2 substrate; active = well fitted inhibition curve with a large enough effect, not every such curve was filed as active; inconclusive = small, poorly fitted or top-dose-only effect, or another doubt; inactive = no such curve, though single readings can be large or run the other way; note: potency is the fitted concentration of half-maximal effect
# Target sequence (P15428 whole entry, looked up): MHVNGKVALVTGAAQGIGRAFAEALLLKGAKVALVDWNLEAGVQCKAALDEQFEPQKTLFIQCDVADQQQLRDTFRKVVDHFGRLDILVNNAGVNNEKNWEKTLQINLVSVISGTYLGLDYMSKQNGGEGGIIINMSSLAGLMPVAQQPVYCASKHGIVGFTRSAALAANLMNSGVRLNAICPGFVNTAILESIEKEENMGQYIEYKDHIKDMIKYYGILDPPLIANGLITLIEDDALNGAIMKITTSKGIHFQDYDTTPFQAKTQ
#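 NADH formation kinetics: reaction with 30 uM PGE2 and 1 mM NAD+ (final), 20 nM enzyme, Tris-HCl pH 8 with Tween 20, after 15 min compound preincubation at room temperature. Fluorescence change, last versus first of five reads.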
# PNC inhibitor = High Content Assay for Compounds that inhibit the Assembly of the Perinucleolar Compartment. activity change (PNC), negative = inhibition, % at 10 µM. AID 2417, 2010. 3.1% of 140,000 active. PC3M PTB-GFP, PNC prevalence imaging, 16 h; hits give low values;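 active = readout at or below -70, meaning at least 70% loss of cells showing the perinucleolar compartment, a nuclear body marking cancer cells; inconclusive = readout between -30 and a set limit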;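 note: plate controls were DMSO wells for no effect and camptothecin positive control wells for full effect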
#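 Read-out is percentage of cells bearing a perinucleolar compartment, from automated 20x imaging of fixed, Hoechst-stained PC3M PTB-GFP cells. Cells were seeded 4 h, then exposed 16 h to compound (23 nl of library stock) in duplicate plates.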
# 12-hLO inh = qHTS Assay for Inhibitors of 12-hLO (12-human lipoxygenase); Polyunsaturated fatty acid lipoxygenase ALOX12 (Homo sapiens), P18054; purified 12-hLO, xylenol orange hydroperoxide absorbance; Potency, µM (top dose mostly 57.1 µM), for the others: top-dose activity change, negative = inhibition, most hits filed as inhibitors; 0.12% of 150,000 active; note: potency is the fitted concentration of half-maximal effect; nearly all actives have a fitted effect of over 55% in size
#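 Lipoxygenase turnover measured by absorbance at 573 and 405 nm after Fe-XO development. Human 12hLO 150 nM, arachidonate 40 uM, pH 7.0 Hepes buffer with detergent; 15 min compound preincubation, 30 min reaction.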
# An asterisk follows results filed as active; ? = inconclusive; . = not tested or not shown; [ ] = another dose, or the depositor's remark. Shown are actives, neighbours in structure and some others; about 11% of the full set was active somewhere. Unless noted, calls come from the whole dose curve; as a rule, active = well fitted curve in the direction sought with a large enough effect; inconclusive = small, poorly fitted or top-dose-only effect, or another doubt; inactive = no such curve, though single readings can be large; an effect the other way counts as inactive or inconclusive. Unless noted, % is set by controls: 0 for no effect and ±100 for the full control effect.
SMILES,ALDH1A1 inh,IMPase Li inh,IMPase inh,HPGD inh,PNC inhibitor,12-hLO inh
CN1CCN(c2nc3c(c(=O)n(C)c(=O)n3C)n2C)CC1,-7.0%[13.5 µM],-6.5%,.,-7.2%,.,-0.6%[11.4 µM]
O=C(NCc1ccco1)c1cccc(F)c1,-2.8%,-4.0%[38.3 µM],1.1,?,5.3,-2.2%
COc1ccc(C(c2c(C)[nH]n(-c3ccccc3)c2=O)c2c(C)[nH]n(-c3ccccc3)c2=O)cc1OC,8.91µM*,13.4%,11.1,?,?,-14.5%
CC1(C)S[C@@H]2[C@H](NC(=O)Cc3ccccc3)C(=O)N2[C@@H]1C(=O)O,9.3%[13.5 µM],-1.0%,.,-1.1%,.,6.1%[11.4 µM]
CN(C)S(=O)(=O)c1ccc(C(=O)N2CCC(c3nc4ccccc4o3)CC2)cc1,28.2µM*,36.5%[38.3 µM],2.4,-6.3%,32.7,-0.1%
CCCCSCCCNC(=O)Nc1ccc(CC)cc1,-4.7%,5.5%,.,.,.,.
CO[C@H]1COC(=O)[C@H](C)COC(=O)[C@@H](Cc2ccccc2)NC(=O)C/C=C\[C@H]1C,3.4%[13.5 µM],.,.,.,.,.
NC(=O)CN1CCN(S(=O)(=O)c2ccc(Br)cc2)CC1,26.2%,-6.9%,.,.,.,.
O=C(CCCOc1ccc(Cl)cc1Cl)N1CCc2ccccc2C1,-2.1%,-4.8%,9.8,2.51µM*,-19.0,-24.6%
Cn1cccc1C(=O)NC(=O)COC(=O)c1ccc(O)cc1,3.16µM*,23.8%[38.3 µM],-4.3,-18.7%,24.6,4.6%
NC(N)=NC(N)=Nc1ccc(S(=O)(=O)O)cc1,6.8%[13.5 µM],-3.0%,.,-1.0%,.,-2.5%[11.4 µM]
CC(Oc1ccccc1F)C(=O)Nc1ccc2ccccc2c1 (configuration not stated),0.8%,0.9%,?,-21.1%,-86.6*,-5.4%
O=C1CCC/C1=c1\s/c(=C\c2cccnc2)c(=O)n1-c1ccccc1,6.31µM*,24.0%[38.3 µM],13.6,-12.8%,-10.3,-10.9%
COC(=O)c1ccc(C)c(NS(=O)(=O)c2ccc3c(c2)OCCO3)c1,7.94µM*,20.0%[38.3 µM],-1.8,-0.5%,-112.4*,-6.7%
CC(C)CNC(=O)C1CCN(c2ccc(S(=O)(=O)N3CCOCC3)cc2Cl)CC1,15.7%,0.4%[38.3 µM],7.8,15.8µM*,-20.1,-1.7%
Cc1cc(/C=N/NC(=O)c2cccc([N+](=O)[O-])c2)c(C)n1-c1ccccc1,?,3.7%,1.1,-8.5%,19.9,-2.0%
Cc1ccc(-c2nnc(N)s2)cc1,?,3.7%,.,-29.9%,35.0,-2.7%
CCCOc1ccc(C(=O)Nc2ccc(Cl)c(-c3nc4ncccc4o3)c2)cc1,.,.,8.3,.,.,.
COCC(=O)NC1CCN(CC(=O)Nc2ccc(OC)cc2[N+](=O)[O-])CC1,12.6µM*,9.5%[38.3 µM],2.2,-10.6%,-26.5,4.4%
CCOc1ccc(NCC(=O)Nc2ccc(Cl)cc2C)cc1,3.55µM*,3.5%,5.5,-4.9%,-27.0,-6.9%
O=C(Nc1ccc(C2CC2(Cl)Cl)cc1)c1ccccc1Br (configuration not stated),7.2%,13.7%,.,15.8µM*,-20.4,5.1%
COC(=O)CN1C(=O)C2(C(C#N)=C(N)Oc3c2c(C)nn3-c2ccccc2)c2ccccc21 (configuration not stated),0.141µM*,4.5%,-6.7,-13.0%,288.9,-2.8%
COC(CNC(=O)C1CC(=O)N(CCc2ccccc2)C1)OC (configuration not stated),10.7%,26.6%[38.3 µM],1.3,-15.6%,13.6,6.5%
CCc1cccc(C)c1NC(=O)c1cccc(N(C)C)c1,?,6.7%[38.3 µM],0.4,14.1µM*,-26.4,-29.2%
CCOC(=O)c1ccccc1NC(=O)CC1SC(=NC)N(C)C1=O (configuration not stated),1.4%,12.7%[38.3 µM],?,-5.6%,?,0.8%
COc1cccc(NC(=O)c2ccc(NC(=O)C3CC(=O)OC34CCCCC4)cc2)c1 (configuration not stated),-3.1%,-4.3%,.,.,.,.
Cc1cc(C)nc(N/N=C/C2=C(N3CCOCC3)C(=C\c3ccc(Cl)cc3)/CC2)n1,15.8µM*,3.4%,.,-12.3%,27.6,-15.9%
Cc1cccnc1NC(=S)Nc1ccc(Br)cc1Cl,?,6.2%,.,.,.,.
COc1cccc([C@@H]2Oc3ccc(OC)cc3C(=O)[C@H]2OC(=O)Nc2ccc(OC(F)F)cc2)c1,0.8%,7.3%,.,-8.1%,.,.
CCN(CC)S(=O)(=O)c1ccc(N2Cc3ccccc3C2=N)cc1,9.8%,22.3%,.,.,.,.
